AID504770 = growth inhibition of E. coli YBA685, primary screen, V. cholerae RctB inhibitors | E. coli YBA685 rctB-dependent plasmid, OD600 growth, 3 h; stronger effect = lower value | z-score (no concentration beside the values) | 0.27% of 130,000 active | AID 504770, 2011; in the data active means z-score below about -2, passing the limit was not always enough
CapD inh = Bacillus anthracis CapD inhibitors, primary screen, biochemical, fluorescence intensity. z-score (no concentration beside the values). purified CapD enzyme, fluorescence intensity read-out; stronger effect = lower value. CapD gamma-glutamyltranspeptidase (Bacillus anthracis Ames Ancestor). 0.23% of 140,000 active. AID 492967, 2010; in the data active means z-score mostly below about -2.9, no sharp cut-off; inactive means mostly above about -1.9
Each line names hits and unclear results; the compound was inactive in the other large screens; ! = a repeat was not active. This is a sample that favours compounds with a hit; in the whole collection about 0.4% have one here.

Cc1cc(C)c(/C=N/NC(N)=O)c(C)c1/C=N/NC(N)=O	AID504770 -3.2 (no result: CapD inh)
Nc1nc2ccccc2n1Cc1ccc(Cl)cc1	none
CC(C(=O)O)N1C(=O)/C(=C\c2ccco2)SC1=S (configuration not stated)	CapD inh -4.9
CN1CCN(C(=O)c2cc(-c3ccc(F)cc3)on2)CC1	none
FC(F)(F)c1cccc(N2CCN(C(=S)Nc3ccc4c(c3)OCO4)CC2)c1	none
O=C(Nc1ccccc1)C(C(F)(F)F)C(F)(F)F	CapD inh -3.6
CC1COc2c(N3CCN(C)CC3)c(F)cc3c(=O)c(C(=O)Nc4ccc(F)c(F)c4)cn1c23 (configuration not stated)	none (no result: AID504770)
CO/N=C(/C(=O)N[C@@H]1C(=O)N2C(C(=O)O)=C(COC(C)=O)CS[C@H]12)c1csc(N)n1	AID504770 -3.1
Cc1ccc(-c2nnc(Oc3ccc(OCc4ccccc4)cc3)c3ccccc23)cc1	none (no result: AID504770)
Cc1cccc(NC(=O)C2CCCCC2)c1C(=O)O	CapD inh -2
Cc1ccc(Cl)cc1-n1c(=O)cc(N2CC(C)OC(C)C2)[nH]c1=O (configuration not stated)	none
O=C(O)CNc1c(F)c(F)nc(F)c1F	none
Cc1ccc(CNC(=O)Cn2c(SCc3ccccc3F)nc3cccnc32)cc1	none
Cc1cc(Cl)c2cccc(Br)c2n1	none (no result: CapD inh)
O=C(CSc1nc2ccccc2c(=O)n1CC1CCC(C(=O)NCC2CCCO2)CC1)NCc1ccccc1 (configuration not stated)	none (no result: AID504770)
CCOc1cc2c(cc1OCC)C1C(C(=O)NCCC(C)C)c3ccccc3C(=O)N1CC2 (configuration not stated)	AID504770 -2.9
CNC(=O)Nc1ccccc1NC1=C(C(=O)OC)CSC1	AID504770 -2.2
CC(=O)SC1CC(=O)N(c2cc(Cl)cc(Cl)c2)C1=O (configuration not stated)	none
O=C(CCC1CCCCC1)Nc1c[nH]c(=O)[nH]c1=O	AID504770 -2.2 (no result: CapD inh)
O=c1ccsn1Cc1ccccc1	AID504770 -9.2 (no result: CapD inh)
Fc1cccc(F)c1CN1CC=CCC1	none
Cc1ccc(C)n1-c1ccc(C(=O)O)cc1O	CapD inh -9
CC(=O)Nc1cccc(F)c1C(=O)O	none (no result: AID504770)
N#C/C(=C\c1ccco1)C(=O)C1CC1	CapD inh -4.3
CC(C)OC(=O)/C(C#N)=C/c1ccco1	none (no result: CapD inh)
CC(=O)Nc1nc2ccccc2nc1Cl	CapD inh -7.6
Cc1cc(C(=O)O)ccc1-n1c(C)ccc1C	none
CCCn1c(/N=C/c2c[nH]c3ccccc23)nc2ccccc21	CapD inh -4.1
COc1cc(-c2nnc(SCc3cc(=O)oc4ccc5ccccc5c34)o2)cc(OC)c1OC	none (no result: CapD inh)
OCCNc1nc(Nc2ccc(Cl)cc2)nc(N2CCOCC2)n1	none (no result: AID504770)
CCOc1c(CNCc2ccc3c(c2)OCO3)cccc1OC	none (no result: CapD inh)
CCc1nc(CN2CCN(c3ccc(F)cc3)CC2)c(C)[nH]1	CapD inh -1.8
CC1=C(C(=O)N2CCCCC2)C(c2ccccc2F)C2=C(CC(C)(C)CC2=O)N1 (configuration not stated)	none
N#COc1ccc(Oc2ccc(OC#N)cc2)cc1	CapD inh -4.9
CCc1nc(CN2CCN(c3ccc(C(F)(F)F)cn3)CC2)c(C)[nH]1	none
O=C(O)c1cc(=O)c2cc(Br)ccc2o1	none
COc1ccc(C(=O)NCCn2cc(SCC(=O)Nc3ccccc3)c3ccccc32)cc1	AID504770 -2.5
O=C(O)CCC(=O)OC[C@@H](NC(=O)C(Cl)Cl)[C@H](O)c1ccc([N+](=O)[O-])cc1	none
CC(N)CCCC(C)(C)O (configuration not stated)	CapD inh -4.1!
COc1ccc(CNC(=O)CCC2CCCC2)cc1OC	none (no result: CapD inh)
Cc1ccc(C)n1-c1ccc(C(=O)O)cc1	CapD inh -13 (no result: AID504770)
OCCn1c(-c2ccccc2)nc2ccccc21	none
CCc1cccc(C)c1NC(=O)NC1CCN(c2ncc(C(F)(F)F)cc2Cl)CC1	none (no result: AID504770)
CCn1cc(C(=O)O)c(=O)c2cc(F)c(N3CCN(C(=S)Nc4ccc5c(c4)OCO5)CC3)cc21	AID504770 -3
Cc1ccc(S(=O)(=O)C(C#N)=C2SCCS2)cc1	none
CCCn1c(C(=O)OCC)cc2sccc21	none (no result: CapD inh)
Oc1ccc(CNc2ccc(Cl)cn2)c2cccnc12	none
O=C(c1cc(-c2ccco2)on1)N1CCCCC1	none
Oc1c(Cl)cc(Cl)cc1C=Nc1cc(C(F)(F)F)ccc1N1CCOCC1	none (no result: AID504770)
CC(CCCC(C)(C)O)CC1OCC(C)O1 (configuration not stated)	none
COC(=O)C1=C(Nc2ccccc2NC(=O)c2ccccc2C(=O)O)CSC1	none
COc1ccc(NC(=O)C2CC(=O)N(C)C(=Nc3cccc(C(F)(F)F)c3)S2)cc1 (configuration not stated)	none (no result: AID504770)
O=C(O)c1ccc2[nH]c3c(c2c1)CSCC3	CapD inh -7.4
CC(=O)Oc1ccc(N(C(C)=O)S(=O)(=O)c2ccccc2)cc1	CapD inh -4.2
Cc1cc2ncc(-c3ccccc3)nc2cc1C	none
O=c1ccc2cc3c([nH]c4ccc(Br)cc43)oc-2c1O	CapD inh -7.8
CCCCn1c(/N=C/c2c[nH]c3ccccc23)nc2ccccc21	none (no result: CapD inh)
C/C(=N\NC(=O)Cc1cccs1)c1ccc(S(=O)(=O)N2CCCC2)cc1	none (no result: CapD inh)
O=C(O)CCN1C(=O)/C(=C/c2ccco2)SC1=S	CapD inh -6.1 (no result: AID504770)
CC(C)c1ccccc1NC(=O)C1CCCCC1	none
CC(=O)OCCNc1nc(-c2ccccc2)nc2ccccc12	none
c1ccc(C2=Nc3ccccc3SC2c2nc3ccccc3[nH]2)cc1 (configuration not stated)	CapD inh -4.1
CCn1cc(C(=O)O)c(=O)c2cc(F)c(N3CCN(C)CC3)cc21	AID504770 -6.9
CCCS(=O)(=O)c1c(S(=O)(=O)CCC)c2ccccn2c1C(=O)c1ccccc1	none (no result: AID504770)
Cc1nc(-c2cccnc2)[nH]c(=O)c1CC1CC1	AID504770 -3
CC(C(=O)O)N1C(=O)/C(=C/c2ccco2)SC1=S (configuration not stated)	none (no result: CapD inh)
COC(=O)c1ccc2c(=O)[nH]c(COC(=O)c3cccnc3Nc3ccccc3OC)nc2c1	AID504770 -4 (no result: CapD inh)
Cc1ccc(S(=O)(=O)NCCc2ccncc2)cc1	none (no result: AID504770)
CCCCCC[N+]1(CCO)CCOCC1	none (no result: CapD inh)
Cc1ccc(N2C(=O)C(O)=CC2(O)c2ccccc2)cc1 (configuration not stated)	none
CC(C(=O)Nc1ccccc1)C(=O)Nc1ccccc1	none
O=c1c(-c2ccc(Br)cc2)coc2cc(O)ccc12	none
COC(=O)c1ccc2c(=O)[nH]c(COC(=O)c3ccccc3SCC(=O)N3CCCC3)nc2c1	none (no result: CapD inh)
NS(=O)(=O)c1ccc(C(=O)N/N=C/c2ccc([N+](=O)[O-])o2)cc1	none (no result: AID504770)
O=c1c(=NO)c(=O)c2ccccc12	CapD inh -5.4
CCc1ccc(N2C(=O)C3C4CCCC4=C4CCCC4C3C2=O)cc1 (configuration not stated)	none (no result: CapD inh)
O=C1N(Cc2ccccc2)c2cccc3cccc(c23)N1Cc1ccccc1	none
COc1ccc(S(=O)(=O)N(C(C)=O)c2ccc3oc(=O)sc3c2)cc1	none
CCn1cc(C(=O)O)c(=O)c2cnc(N3CCNCC3)nc21	AID504770 -3.2
Cn1nc(C2CC2)cc1NC(=O)Nc1ccc(OC(F)(F)F)cc1	none
Cc1cc2c(n1-c1ccc(C(=O)O)cc1)CCCC2	CapD inh -7.5
